According to PubChem BioAssay (Tox21):
Several values for one entry are separate records, joined by “and”; a condition that tells them apart may be missing. Equal values may be shown once. Records with an inconclusive call do not appear. Entries that show only a call come without a potency. Some structures have more than one record in an assay (separate samples or runs), and their calls can disagree. Activity calls are given as the source filed them. Unless noted, calls come from the whole dose curve; as a rule, active = well fitted curve in the direction sought with a large enough effect in the repeat runs; inconclusive = weak or mixed curves; inactive = no such curve, though single readings can be large; an effect the other way counts as inactive or inconclusive.

How the values were obtained:
[1] = biological target: Retinoic acid receptor RXR-alpha (Homo sapiens) (UniProt P19793); assay: qHTS assay to identify small molecule agonists of the RXR signaling pathway (AID 1159527; calls by dose curve; note: nearly all actives have a fitted effect of over 35% in size)
Sequence of Retinoic acid receptor RXR-alpha (Homo sapiens) (P19793 whole entry, looked up): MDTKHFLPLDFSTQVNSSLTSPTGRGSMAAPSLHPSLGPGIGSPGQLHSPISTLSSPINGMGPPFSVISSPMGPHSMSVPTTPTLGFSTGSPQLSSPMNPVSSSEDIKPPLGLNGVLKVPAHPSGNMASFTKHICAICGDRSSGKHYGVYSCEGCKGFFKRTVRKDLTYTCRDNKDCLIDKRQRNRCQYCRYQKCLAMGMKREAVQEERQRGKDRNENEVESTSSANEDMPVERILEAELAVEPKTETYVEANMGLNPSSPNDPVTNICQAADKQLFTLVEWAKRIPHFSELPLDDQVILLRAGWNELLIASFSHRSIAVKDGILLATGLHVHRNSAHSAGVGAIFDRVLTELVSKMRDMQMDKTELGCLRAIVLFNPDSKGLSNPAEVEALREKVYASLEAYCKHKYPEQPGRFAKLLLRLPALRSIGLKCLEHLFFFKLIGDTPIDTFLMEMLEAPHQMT
In short: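 Fluorescence ratio readout (460 vs 530 nm) from GeneBLAzer RXR-alpha HEK 293T cells after 16 hr compound treatment; cells seeded 5 hr beforehand in low-serum, charcoal-stripped medium.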

[2] = qHTS assay to identify small molecule agonists of the RXR signaling pathway - cell viability counter screen (AID 1159529); note: nearly all actives have a fitted effect of over 50% in size; note: potency is the fitted concentration of half-maximal effect
In short: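 Viability read-out for the RXR-alpha agonist qHTS: luminescent CellTiter-Glo signal after 30 min at RT. HEK 293T bla reporter cells, 2% charcoal-stripped FBS, 16 hr compound incubation; tetraoctyl ammonium bromide as cytotoxic control.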

[3] = qHTS assay to identify small molecule antagonists of the retinoid acid receptor (RAR) signaling pathway - cell viability counter screen (AID 1159551); note: nearly all actives have a fitted effect of over 35% in size
In short: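 Measured by luminescent ATP detection, viability reflects C3RL4 cells treated 6 h at 37 C with test chemicals in the presence of 1 uM (final) retinol.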

[4] = qHTS assay to identify small molecule antagonists of the retinoic acid receptor (RAR) signaling pathway (AID 1159552; note: nearly all actives have a fitted effect of over 50% in size)
In short: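 Using a RARE-driven luciferase construct in C3RL4 cells, retinol at 1 uM final provided the agonist stimulus while compounds were co-applied. After 6 hours at 37 C, luminescence was recorded to flag inhibitors of retinol signaling.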

[5] = qHTS assay to identify small molecule antagonists of the estrogen related receptor (ERR) signaling pathway from Tox21 library - cell viability counter screen (AID 1224834); note: nearly all actives have a fitted effect of over 30% in size; note: potency is the fitted concentration of half-maximal effect
In short: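 Seeded ERR cells were rested 6 h at 37 C/5% CO2 before compounds, positive and negative controls or DMSO were added. Incubation continued for 17.5 h, and viability was then quantified by CellTiter-Fluor fluorescence.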

[6] = biological target: Luciferin 4-monooxygenase (Photinus pyralis) (UniProt P08659); assay: qHTS assay to identify small molecule inhibitors of firefly luciferase (AID 1224835); note: nearly all actives have a fitted effect of over 25% in size; note: potency is the fitted concentration of half-maximal effect
Sequence of Luciferin 4-monooxygenase (Photinus pyralis) (P08659 whole entry, looked up): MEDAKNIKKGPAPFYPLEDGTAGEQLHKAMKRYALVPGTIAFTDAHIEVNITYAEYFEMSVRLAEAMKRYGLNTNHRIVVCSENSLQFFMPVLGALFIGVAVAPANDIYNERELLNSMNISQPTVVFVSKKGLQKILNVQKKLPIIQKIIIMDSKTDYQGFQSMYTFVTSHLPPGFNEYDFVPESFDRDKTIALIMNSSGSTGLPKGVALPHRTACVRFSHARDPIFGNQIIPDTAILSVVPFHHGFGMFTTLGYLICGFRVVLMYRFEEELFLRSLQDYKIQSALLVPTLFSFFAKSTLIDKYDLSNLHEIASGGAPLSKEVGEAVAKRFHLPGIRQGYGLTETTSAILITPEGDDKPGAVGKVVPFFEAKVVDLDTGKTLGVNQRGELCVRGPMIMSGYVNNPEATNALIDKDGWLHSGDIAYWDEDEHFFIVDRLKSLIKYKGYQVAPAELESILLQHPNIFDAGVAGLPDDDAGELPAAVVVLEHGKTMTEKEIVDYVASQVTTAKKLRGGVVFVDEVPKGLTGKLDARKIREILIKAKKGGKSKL
In short: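 Biochemical qHTS: compounds run as interplate titrations against purified firefly enzyme, with D-luciferin and ATP each at its KM concentration. Light output recorded by CCD imaging.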

[7] = qHTS assay to identify small molecule agonists of the constitutive androstane receptor (CAR) signaling pathway - cell viability counter screen (AID 1224836); note: nearly all actives have a fitted effect of over 45% in size; note: potency is the fitted concentration of half-maximal effect
In short: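 Multiplexed viability check: HepG2-CYP2B6-hCAR cells, 15-point compound dosing, 0.75 uM PK11195 final, 23 h at 37 C, CellTiter-Fluor fluorescence.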

[8] = qHTS assay to identify small molecule antagonists of the constitutive androstane receptor (CAR) signaling pathway - cell viability counter screen (AID 1224837); note: nearly all actives have a fitted effect of over 45% in size; note: potency is the fitted concentration of half-maximal effect
In short: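 To flag cytotoxic false antagonists, HepG2 hCAR/CYP2B6-2.2kb cells were treated 23 hr with 15-concentration compound series and 50 nM CITCO at 37 C/5% CO2; CellTiter-Fluor fluorescence was the measured end point.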

[9] = biological target: Nuclear receptor subfamily 1 group I member 3 (Homo sapiens) (UniProt Q14994); assay: qHTS assay to identify small molecule antagonists of the constitutive androstane receptor (CAR) signaling pathway (AID 1224838);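 note: HepG2 cells stably expressing hCAR with CYP2B6 luciferase reporter stimulated by CITCO; nearly all actives have a fitted effect of over 40% in size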
Sequence of Nuclear receptor subfamily 1 group I member 3 (Homo sapiens) (Q14994 whole entry, looked up): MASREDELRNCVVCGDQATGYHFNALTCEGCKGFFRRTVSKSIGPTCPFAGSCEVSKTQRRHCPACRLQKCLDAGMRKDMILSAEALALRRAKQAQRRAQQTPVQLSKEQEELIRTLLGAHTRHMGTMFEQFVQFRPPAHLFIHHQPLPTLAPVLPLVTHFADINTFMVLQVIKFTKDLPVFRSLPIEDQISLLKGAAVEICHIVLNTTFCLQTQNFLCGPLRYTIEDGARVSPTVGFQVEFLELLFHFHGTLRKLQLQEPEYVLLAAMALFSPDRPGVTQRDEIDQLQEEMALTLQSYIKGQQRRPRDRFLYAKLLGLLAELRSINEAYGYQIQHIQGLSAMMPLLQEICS
In short: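 Human hepatoma HepG2 cells expressing hCAR and a CYP2B6 promoter (2.2 kb) luciferase construct; compound titration (15 points) with 50 nM CITCO final, 24 h at 37 C/5% CO2; luminescence via ONE-Glo after 30 min at room temperature.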

[10] = biological target: Nuclear receptor subfamily 1 group I member 3 (Homo sapiens) (UniProt Q14994); assay: qHTS assay to identify small molecule agonists of the constitutive androstane receptor (CAR) signaling pathway (AID 1224839); note: nearly all actives have a fitted effect of over 15% in size; note: potency is the fitted concentration of half-maximal effect
In short: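 Using human hepatoma HepG2 cells engineered with hCAR and a CYP2B6-2.2kb reporter, 15-concentration compound series were incubated 24 h alongside PK11195 at 0.75 uM final, with luminescence quantified afterwards.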

[11] = qHTS assay to identify small molecule antagonists of the estrogen related receptor signaling pathway with the pleiotropic PPARgamma coactivator (PGC) from Tox21 10K library - cell viability counter screen (AID 1224840; active = well fitted cell-killing curve with a large enough effect in the repeat runs, not every such curve was filed as active; note: nearly all actives have a fitted effect of over 40% in size; note: potency is the fitted concentration of half-maximal effect)
In short: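 Seeded PGC/ERR cells (2,000/well, 6 h, 37 C/5% CO2) get compound by pin tool; 17.5 h incubation at 37 C; CellTiter-Fluor added, 30 min, fluorescence measured.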

[12] = qHTS assay to identify small molecule antagonists of the estrogen related receptor signaling pathway with the pleiotropic PPARgamma coactivator (PGC) from Tox21 10K library (AID 1224841; call rule not given here; note: series mostly up to about 92 µM; actives are mostly falling curves and most rising ones were filed inactive; nearly all actives have a fitted effect of over 50% in size)
In short: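 Test chemicals dissolved in DMSO were applied to pre-incubated (6 h) PGC/ERR cells at 2,000 cells/well for an 18 h, 37 C treatment; reporter luminescence was then read using One-Glo.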

[13] = qHTS assay to identify small molecule agonists of the estrogen related receptor signaling pathway with the pleiotropic PPARgamma coactivator (PGC) from Tox21 10K library (AID 1224842); note: nearly all actives have a fitted effect of over 15% in size
In short: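 PGC/ERR reporter cell line, 2,000 cells per well, incubated 6 h at 37 C before 23 nL compound in DMSO was added. After 18 h at 37 C, One-Glo luminescence read following 30 min at room temperature.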

[14] = qHTS assay to identify small molecule antagonists of the estrogen related receptor (ERR) signaling pathway (AID 1224819; note: series mostly up to about 46 µM; nearly all actives have a fitted effect of over 50% in size)
In short: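 Compounds dissolved in DMSO were pin-transferred onto ERR cells that had been plated 6 h earlier, and cells were then incubated 18 h at 37 C; signal was luciferase luminescence via One-Glo.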

[15] = qHTS assay to identify small molecule agonists of the estrogen related receptor (ERR) signaling pathway (AID 1224820)
In short: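 After 6 h plating (2,000 cells/well) and 18 h compound treatment at 37 C, ERR cells were lysed with One-Glo and luminescence read after 30 min at room temperature.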

[16] = test system: estrogen-related receptor alpha (ERRalpha) with PGC-1alpha coactivator, human; assay: qHTS assay to identify small molecule antagonists of the estrogen related receptor signaling pathway with the pleiotropic PPARgamma coactivator (PGC) (AID 1224821; calls by dose curve)
In short: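 Luminescence from One-Glo luciferase reagent (30 min, room temperature) measured after 18 h compound treatment at 37 °C. Cells carry the PGC/ERR reporter and were seeded 6 h prior to dosing.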

[17] = qHTS assay to identify small molecule agonists of the estrogen related receptor signaling pathway with the pleiotropic PPARgamma coactivator (PGC) (AID 1224823)
In short: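 Luminescence from One-Glo reagent (30 min, room temperature) was read after 18 h compound treatment at 37 C of PGC/ERR cells plated 6 h beforehand; compounds delivered in DMSO by pin tool.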

[18] = qHTS assay to identify small molecule agonists of the retinoic acid receptor (RAR) signaling pathway (AID 1159553); note: potency is the fitted concentration of half-maximal effect
In short: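 6 hr compound exposure (DMSO vehicle) of overnight-plated C3RL4 RARE-luc cells at 37 C; luminescence quantified after 30 min RT with luciferase reagent.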

[19] = qHTS assay to identify small molecule antagonists of the estrogen related receptor signaling pathway with the pleiotropic PPARgamma coactivator (PGC) cell viability counter screen (AID 1224822; note: series mostly up to about 46 µM)
In short: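 Counter screen for cell viability: PGC/ERR cells, 6 h pre-incubation after plating, 17.5 h compound exposure at 37 C, fluorescence from CellTiter-Fluor after 30 min.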

Row | Structure (SMILES) | Potency [1] | Potency [2] | outcome [3] | Potency [4] | Potency [5] | Potency [6] | Potency [7] | Potency [8] | Potency [9] | Potency [10] | Potency [11] | Potency [12] | outcome [13] | outcome [14] | outcome [15] | outcome [16] | outcome [17] | Potency [18] | outcome [19]
1 | CN(C)CCCSc1ccccc1NC(=O)/C=C/c1ccccc1 | inactive | inactive | inactive | inactive | inactive | inactive | inactive | inactive | inactive | inactive | inactive | inactive | inactive |  |  |  |  |  | 
2 | CCOC(C)(C)C | inactive | inactive | inactive | inactive | inactive |  | inactive | inactive | inactive | inactive | inactive | inactive |  |  |  |  |  |  | 
3 | CCc1cccc2c(CCO)c[nH]c12 | inactive | inactive | inactive | inactive | inactive | inactive | inactive | inactive | inactive | inactive | inactive | inactive | inactive |  |  |  |  |  | 
4 | CCOC(=O)c1cccc(N)c1 | inactive | inactive | inactive | inactive | inactive | inactive | inactive | inactive | inactive | inactive |  | inactive | inactive |  |  |  |  |  | 
5 | CCC(C)C1CCCCC1=O (configuration not stated) | inactive | inactive | inactive | inactive | inactive |  | inactive | inactive | inactive | inactive | inactive | inactive | inactive |  |  |  |  |  | 
6 | NC(=O)COCCN1CCN(C(c2ccccc2)c2ccc(Cl)cc2)CC1 (configuration not stated) | inactive | inactive | inactive | inactive | inactive | inactive | inactive | inactive | inactive | inactive |  | inactive | inactive |  |  |  |  |  | 
7 | CN(C)CCCN1c2ccccc2CCc2ccc(Cl)cc21 | inactive | 38.9 µM (active) | inactive |  | 54.5 µM (active) and 23.7 µM (active) |  | 48.6 µM (active) and 29.8 µM (active) | 48.6 µM (active) |  | inactive | 54.5 µM (active) and inactive |  | inactive | inactive | inactive | inactive | inactive |  | 
8 | CCCCC(CC)COC(=O)c1ccccc1O (configuration not stated) | inactive | inactive | inactive | inactive | inactive | inactive | inactive | inactive | inactive | inactive | inactive | inactive | inactive |  |  |  |  |  | 
9 | O=c1cc(-c2ccccc2)oc2ccccc12 |  | inactive | inactive | inactive | inactive | 7.97 µM (active) and 12.6 µM (active) | inactive | inactive |  | 27.3 µM (active) and 21.6 µM (active) |  |  |  |  |  |  |  | 3.44 µM (active) and 858 nM (active) | inactive
10 | CCOC(=O)CCC(C)=O | inactive | inactive | inactive | inactive | inactive | inactive | inactive | inactive | inactive | inactive | inactive | inactive | inactive |  |  |  |  |  | 
